# Assay results reported in PubChem BioAssay (EPA / NIEHS).
# Where “and” joins values, the source holds several entries; their conditions need not be identical. Identical values can stand only once. Calls of active or inactive are those of the source. How the source made its calls: active means hit-call score of the fitted dose curve at least 0.9, where 1 is the maximum; inactive means score below 0.9.
# Assay: ATG_PXRE_CIS: Attagene CIS-FACTORIAL HepG2 Assay for human Pregnane X Receptor Element (PXRE) (AID 2282957)
# Details: HepG2 Attagene CIS-FACTORIAL PXRE reporter, mRNA; actives raise or lower the signal
# Summary of the method: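 HepG2 cells transiently transfected with cis-regulated multiple reporter transcription units; endogenous factor activity measured as reporter mRNA 24 h after dosing. RT-PCR, fluorescent primer extension, HpaI digestion, capillary electrophoresis; bidirectional fit versus DMSO baseline.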
SMILES,AC50,outcome
O=[N+]([O-])C(Br)(CO)CO,158 µM (active),–
CCCCCOC(=O)c1ccccc1C(=O)OCCCCC,27.3 µM (active),–
Cc1ccc(N=C=O)cc1N=C=O,–,inactive
CCCSC(=O)N(CCC)CCC,27.1 µM (active),–
O=C(O)C1C2CCC(O2)C1C(=O)O (centres undefined),68.6 µM (active),–
Oc1ccccc1Cl,–,inactive
CC(C)(C)C(O)(CCc1ccc(Cl)cc1)Cn1cncn1 (centres undefined),2.45 µM (active),–
COC(=O)Nc1nc2ccccc2[nH]1,–,inactive
ClC1=C(Cl)C2(Cl)C3C(Cl)C=CC3C1(Cl)C2(Cl)Cl (centres undefined),7.47 µM (active),–
N#CC(Br)Br,–,inactive
ClCCOCCCl,–,inactive
ClC1=C(Cl)[C@]2(Cl)[C@H]3[C@H]([C@@H]4C=C[C@H]3C4)[C@@]1(Cl)C2(Cl)Cl,2.06 µM (active),–
C1=Cc2cccc3cccc1c23,16.2 µM (active),–
CS(=O)(=O)NC(=O)c1cc(Oc2ccc(C(F)(F)F)cc2Cl)ccc1[N+](=O)[O-],8.23 µM (active),–
CCNS(=O)(=O)C(F)(F)C(F)(F)C(F)(F)C(F)(F)C(F)(F)C(F)(F)C(F)(F)C(F)(F)F,3.71 µM (active) and 6.95 µM (active) and 12.9 µM (active),–
CCN(CC)CCO,–,inactive
CCOc1cccc(C2(N3CCN(c4ccccc4)CC3)CCC(C)CC2)c1 (centres undefined),–,inactive
Nc1ccc(Oc2ccc(N)cc2)cc1,–,inactive
CCCCOC(=O)c1ccccc1C(=O)OCc1ccccc1,27.1 µM (active),–
OCCCBr,–,inactive
CCN(CC)N=O,–,inactive
c1ccc(C2CO2)cc1 (centres undefined),34.8 µM (active),–
[O-][Cl+]O,–,inactive
Oc1ccc2ccc3cccc4ccc1c2c34,13 µM (active),–
Cc1cccc(N)c1N,–,inactive
CC(C)N(Cc1ccccc1)C(=O)C(C)(C)C,1.24 µM (active),–
Cc1cc(N=Nc2ccccc2C)ccc1N,13.9 µM (active),–
c1ccc(N=Nc2ccccc2)cc1,–,inactive

# Assay: ATG_PPRE_CIS: Attagene CIS-FACTORIAL HepG2 Assay for human Peroxisome Proliferator-activated Response Element (PPRE) (AID 2282958)
# Details: HepG2 PPRE cis-element reporter, Attagene transcription factor profiling; actives raise or lower the signal
# Summary of the method: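 HepG2 cells transiently transfected with multiplexed cis-element reporter units measure endogenous transcription factor activity. After 24 h compound exposure, reporter mRNA is quantified by RT-PCR, 6-FAM labeling, HpaI digestion and capillary electrophoresis; bidirectional fits are made against DMSO baseline.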
row,SMILES,outcome
1,CC(C)(C)C(O)(CCc1ccc(Cl)cc1)Cn1cncn1 (centres undefined),inactive
2,Nc1ccc(Oc2ccc(N)cc2)cc1,inactive
3,OCCCBr,inactive
4,CC(C)N(Cc1ccccc1)C(=O)C(C)(C)C,inactive

# Assay: ATG_RORE_CIS: Attagene CIS-FACTORIAL HepG2 Assay for human RAR-related Orphan Receptor Element (RORE) (AID 2282959)
# Details: HepG2 Attagene cis-factorial RORE reporter, mRNA; actives raise or lower the signal
# Summary of the method: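 HepG2 cells transiently transfected with multiple cis-element reporter transcription units, exposed to chemical for 24 h. Reporter mRNA quantified by RT-PCR, 6-FAM primer-extension labeling, HpaI digestion and capillary electrophoresis; bidirectional fit versus DMSO baseline.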
SMILES,AC50,outcome
O=[N+]([O-])C(Br)(CO)CO,100 µM (active),–
CCCCCOC(=O)c1ccccc1C(=O)OCCCCC,–,inactive
Cc1ccc(N=C=O)cc1N=C=O,–,inactive
CCCSC(=O)N(CCC)CCC,–,inactive
O=C(O)C1C2CCC(O2)C1C(=O)O (centres undefined),100 µM (active),–
CC(C)(C)C(O)(CCc1ccc(Cl)cc1)Cn1cncn1 (centres undefined),–,inactive
COC(=O)Nc1nc2ccccc2[nH]1,–,inactive
ClC1=C(Cl)C2(Cl)C3C(Cl)C=CC3C1(Cl)C2(Cl)Cl (centres undefined),–,inactive
N#CC(Br)Br,–,inactive
ClCCOCCCl,–,inactive
ClC1=C(Cl)[C@]2(Cl)[C@H]3[C@H]([C@@H]4C=C[C@H]3C4)[C@@]1(Cl)C2(Cl)Cl,25.2 µM (active),–
C1=Cc2cccc3cccc1c23,–,inactive
CS(=O)(=O)NC(=O)c1cc(Oc2ccc(C(F)(F)F)cc2Cl)ccc1[N+](=O)[O-],–,inactive
CCNS(=O)(=O)C(F)(F)C(F)(F)C(F)(F)C(F)(F)C(F)(F)C(F)(F)C(F)(F)C(F)(F)F,–,inactive
CCN(CC)CCO,–,inactive
CCOc1cccc(C2(N3CCN(c4ccccc4)CC3)CCC(C)CC2)c1 (centres undefined),–,inactive
Nc1ccc(Oc2ccc(N)cc2)cc1,–,inactive
CCCCOC(=O)c1ccccc1C(=O)OCc1ccccc1,–,inactive
OCCCBr,–,inactive
CCN(CC)N=O,–,inactive
c1ccc(C2CO2)cc1 (centres undefined),–,inactive
[O-][Cl+]O,–,inactive
Oc1ccc2ccc3cccc4ccc1c2c34,–,inactive
Cc1cccc(N)c1N,106 µM (active),–
CC(C)N(Cc1ccccc1)C(=O)C(C)(C)C,–,inactive
Cc1cc(N=Nc2ccccc2C)ccc1N,23 µM (active),–
c1ccc(N=Nc2ccccc2)cc1,–,inactive
